High-throughput results as filed in PubChem.
3CLpro inhibitor: SARS-CoV 3CLpro protease inhibitors, primary screen, biochemical, quenched FRET; Replicase polyprotein 1ab (Severe acute respiratory syndrome coronavirus), P0C6X7; recombinant SARS-CoV 3CLpro, quenched FRET peptide cleavage; inhibition, % at 6 µM; 290,000 compounds, 0.14% hits; AID 1706, 2009; in the data active means inhibition above about 12%
PrP 5UTR inh: inhibition of PrP 5' UTR reporter expression; cell-based PrP 5' UTR mRNA reporter, plate reader; inhibition, % (no concentration beside the values); 340,000 compounds, 0.35% hits; in the data active means inhibition above about 52%; further: 0 = median of the neutral control wells
PriA SSB inh: inhibitors of Klebsiella pneumoniae PriA binding to SSB C-terminal tail, primary screen, biochemical, AlphaScreen. PriA–SSB C-terminal tail interaction (Klebsiella pneumoniae). AlphaScreen SSBct-PriA binding, biotinylated peptide. inhibition, % at 33 µM. 430,000 compounds, 0.6% hits; in the data active means inhibition mostly above about 37%, no sharp cut-off; inactive means mostly below about 20%;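 further: plate controls were negative control peptide for no effect and reference peptide for full effect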
BH1578 lux ind: inducers of Vibrio cholerae quorum light production without autoinducers, primary screen, BH1578 luxS cqsA deficient, single point | V. cholerae BH1578 lux reporter, luminescence, 6 h | activation, % at 18.7 µM | 350,000 compounds, 0.16% hits; in the data active means activation mostly above about 9.7%, no sharp cut-off
PrPC TRFRET: inhibitors of human cell surface prion protein PrPC, primary screen, cell-based, TR-FRET; AID 720596, 2013; inhibition, % at 13.8 µM; Major prion protein (Homo sapiens), P04156; 370,000 compounds, 0.43% hits; TR-FRET read-out; in the data active means inhibition above about 24%; further: 0% = median of the test wells and 100% = reference compound wells
PfHsp40 yeast: rescue of yeast from PfHsp40 toxicity, primary screen, S. cerevisiae, ATP luminescence; S. cerevisiae expressing PfHsp40, growth rescue; growth rescue, % at 12.5 µM; 340,000 compounds, 0.68% hits; AID 504582, 2011; in the data active means growth rescue above about 28%, passing the limit was not always enough;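 further: yeast W303a lacking pdr1 and pdr3 grown in galactose medium; growth measured after three days at 30 °C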
PrPC TRFRET cf: confirmation of inhibitors of cell surface human prion protein, confirmation, cell-based, TR-FRET | shares compounds with PrPC TRFRET | 1,500 compounds, 65% hits | AID 743200, 2013 | inhibition, % at 13.8 µM | cell surface PrPC level; in the data active means inhibition above about 25%
LD9 tox: cytotoxicity in LD9 cells, cytotoxicity control for cell surface PrPc inhibitor project, cell-based, luminescence, high throughput; shares compounds with PrPC TRFRET; luminescence viability; inhibition, % at 13.8 µM; 1,500 compounds, 29% hits; AID 743201, 2013; in the data active means inhibition above about 9.5%
* = called active by the depositor. A selection: hits, their analogues and other compounds. The true share with any hit is near 1.6%.

Results for N#CCCSc1ncnc2c1oc1ccccc12 ?
3CLpro inhibitor: 2; PrP 5UTR inh: -14; PriA SSB inh: -6; BH1578 lux ind: inactive; PrPC TRFRET: 55*; PfHsp40 yeast: 0; PrPC TRFRET cf: 47*; LD9 tox: -5

Results for Fc1ccccc1COc1ccc(Br)cc1CNCc1ccncc1 ?
3CLpro inhibitor: 4; PrP 5UTR inh: -9; PriA SSB inh: -10; BH1578 lux ind: 0; PrPC TRFRET: 25*; PfHsp40 yeast: 242*; PrPC TRFRET cf: 23; LD9 tox: 17*

How did CC1(C)Cc2c(sc(NC(=O)c3ccc(C(=O)c4ccccc4)cc3)c2C(N)=O)C(C)(C)N1 do in these assays?
3CLpro inhibitor: 0; PrP 5UTR inh: -5; PriA SSB inh: 7; BH1578 lux ind: inactive; PrPC TRFRET: 36*; PfHsp40 yeast: 1; PrPC TRFRET cf: -15; LD9 tox: 19*

How did CCc1nc2c(OCCC3CCCCC3)cccn2c1N(C)C(=O)c1cccs1 do in these assays?
BH1578 lux ind: -1; PrPC TRFRET: 27*; PrPC TRFRET cf: 17; LD9 tox: -12

Results for CNC(=O)Cc1ccc(NS(=O)(=O)c2ccc3c(c2)CCCC3)cc1 ?
PriA SSB inh: -4

Results for Cc1cc(C)n2c(-c3ccccc3Cl)nnc2n1 ?
3CLpro inhibitor: -3; PrP 5UTR inh: -16; PriA SSB inh: 10; BH1578 lux ind: 0; PrPC TRFRET: 25*; PfHsp40 yeast: 0; PrPC TRFRET cf: 5; LD9 tox: 2

Results for COc1ccc(NC(=O)Cn2c(=O)n(CC3CCCO3)c(=O)c3cc(OC)c(OC)cc32)c(OC)c1 (stereo unspecified) ?
3CLpro inhibitor: -6; PrP 5UTR inh: 3; PriA SSB inh: -15; BH1578 lux ind: 0; PrPC TRFRET: -3; PfHsp40 yeast: -1

Results for CC(C)Cc1ccc(C(C)C(=O)Nc2ccc(O)cc2)cc1 (stereo unspecified) ?
3CLpro inhibitor: 3; PrP 5UTR inh: -3; PriA SSB inh: 15; BH1578 lux ind: inactive; PrPC TRFRET: 28*; PfHsp40 yeast: 0; PrPC TRFRET cf: 21; LD9 tox: 0

How did O=c1[nH]c(=O)n(Cc2ccco2)c2c1C(C(F)(F)F)(C(F)(F)F)N=C(CCC1CCCCC1)N2 do in these assays?
3CLpro inhibitor: 0; PrP 5UTR inh: -10; PriA SSB inh: -7; PrPC TRFRET: 15; PfHsp40 yeast: 3

What do the screens show for `O=c1nc(N/N=C/c2ccccn2)cn[nH]1`?
3CLpro inhibitor: 2; PrP 5UTR inh: -9; BH1578 lux ind: 0; PrPC TRFRET: 25*; PfHsp40 yeast: 617*; PrPC TRFRET cf: 23; LD9 tox: 9.5*

Results for COc1ccccc1Oc1ccc2c(c1)C(=O)N(CC1CCCO1)C2=O (stereo unspecified) ?
3CLpro inhibitor: -1; PrP 5UTR inh: -27; PriA SSB inh: -11; BH1578 lux ind: 1; PrPC TRFRET: 47*; PfHsp40 yeast: 0; PrPC TRFRET cf: 1; LD9 tox: -4

What do the screens show for `O=C1c2[nH]nc(-c3ccccc3O)c2C(c2ccccc2)N1Cc1ccco1` (stereo unspecified)?
3CLpro inhibitor: 3; PrP 5UTR inh: 13; PriA SSB inh: 14; PrPC TRFRET: 0; PfHsp40 yeast: 0

What do the screens show for `O=C(NCc1ccco1)c1cn(Cc2ccc(F)cc2)nc1OCc1ccc(F)cc1`?
PriA SSB inh: -2

How did O=C(CSc1nc2c(sc3ncccc32)c(=O)n1Cc1ccccc1)NC1CCCCC1 do in these assays?
PriA SSB inh: -14

Results for CC1(C)COc2ccc(NC(=O)COc3ccc(Cl)cc3Cl)cc2NC1=O ?
PriA SSB inh: 18

What do the screens show for `COc1ccc(-c2cc3nc(C)cc(Nc4cccc(Cl)c4)n3n2)cc1OC`?
PriA SSB inh: 0

What do the screens show for `COc1ccc(-c2cc(N3CCN(C(=O)c4cncc(Br)c4)CC3)ncn2)cc1`?
PriA SSB inh: -9

What do the screens show for `COc1ccc(C(=O)Nc2cc(C)on2)c(OC)c1`?
3CLpro inhibitor: 1; PrP 5UTR inh: -50; PriA SSB inh: -8; BH1578 lux ind: inactive; PrPC TRFRET: -1; PfHsp40 yeast: 0

What do the screens show for `CC(C)(C)NC(=O)C(c1ccncc1)N(Cc1ccc(F)cc1)C(=O)c1ccc(-c2ccccc2)[nH]1` (stereo unspecified)?
3CLpro inhibitor: 12; PrP 5UTR inh: -6; PriA SSB inh: -7; BH1578 lux ind: 0; PrPC TRFRET: 27*; PfHsp40 yeast: 66*; PrPC TRFRET cf: 15; LD9 tox: -4

What do the screens show for `N#C/C(=N/Nc1ccc(OC(F)(F)F)cc1)C(N)=S`?
3CLpro inhibitor: 4; PrP 5UTR inh: -60; BH1578 lux ind: 0; PrPC TRFRET: 26*; PfHsp40 yeast: 21; PrPC TRFRET cf: 38*; LD9 tox: 28*

How did CC(=O)c1cccc(NS(=O)(=O)c2ccc(-c3cnc(C4CC4)o3)cc2)c1 do in these assays?
3CLpro inhibitor: 8; PrP 5UTR inh: -42; PriA SSB inh: 1; BH1578 lux ind: 0; PrPC TRFRET: 30*; PfHsp40 yeast: 3; PrPC TRFRET cf: 22; LD9 tox: 19*

How did COc1ccc(S(=O)(=O)N2CCOCC2)cc1C(=O)Nc1ccc(N2CCCCCC2)cc1 do in these assays?
PrP 5UTR inh: -16; PriA SSB inh: 7; BH1578 lux ind: -1; PrPC TRFRET: 31*; PfHsp40 yeast: 0; PrPC TRFRET cf: 30*; LD9 tox: 7

How did O=S(=O)(c1ccccc1)N(CC(F)(F)F)c1ccc(C(O)(C(F)(F)F)C(F)(F)F)cc1 do in these assays?
BH1578 lux ind: 0; PrPC TRFRET: 33*; PrPC TRFRET cf: 14; LD9 tox: -3

Results for CC(=O)c1ccc(Nc2ncnc3ccc(Br)cc23)cc1 ?
BH1578 lux ind: inactive; PrPC TRFRET: 6

What do the screens show for `CCOc1ccccc1OCCN1CCC(Cc2ccccc2)CC1`?
3CLpro inhibitor: 3; PrP 5UTR inh: -14; PriA SSB inh: -2; BH1578 lux ind: 0; PrPC TRFRET: -2; PfHsp40 yeast: -2

Results for COc1ccc(OCCNC(=O)c2ccc3nc(C)c(N(C)C(=O)CCc4ccccc4)n3c2)cc1 ?
BH1578 lux ind: -5; PrPC TRFRET: 59*; PrPC TRFRET cf: -3; LD9 tox: 0

What do the screens show for `Nc1nnc(-c2cc(Br)cs2)o1`?
PriA SSB inh: -1
